Screening data as filed in PubChem BioAssay.
Only some compounds are listed: those with a hit (about 1.4% of all), similar ones and a draw of the others.
EPAC1 antagonist: EPAC1 (human) antagonism; EPAC1 GEF assay, Rap1b-BODIPY-GDP exchange fluorescence; Potency, µM (doses to about 115 µM), most hits filed as inhibitors; 360,000 compounds, 0.14% hits; further: nearly all actives have a fitted effect of over 50% in size
KCNH2 3.1 block: inhibitors of human KCNH2 3.1 potassium channel isoform. U2OS KCNH2 3.1, thallium flux FluxOr; stronger effect = lower value. activity change, % (tested at about 1.8 µM). 340,000 compounds, 0.95% hits. AID 720553;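 active means maximum activity change below -70%; inconclusive means maximum activity change from -70% to -50%; inactive means maximum activity change above -50%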;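 further: thallium influx rate constant from kinetic fluorescence after stimulation buffer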
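Virally transduced U2OS (3.1 isoform, 4 h infection in dark at RT) → overnight 37 C → FluxOr + Red40 in HBSS/HEPES, 45 min → stimulation buffer, 2 min kinetic read → rate constant vs DMSO controls.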
EPAC1 agonist: activates human EPAC1 exchange factor; Potency, µM (doses to about 154 µM), usual class: activators; EPAC1 agonist qHTS, biochemical assay; response scale: 100% = response to 6.5 mM cAMP; O95398; AID 720707; 360,000 compounds, 0.073% hits; further: nearly all actives have a fitted effect of over 60% in size
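Multi-concentration qHTS readout: loss of Rap1B-bound BODIPY-GDP fluorescence driven by 100 nM EPAC1 with excess GDP (50 uM), monitored kinetically at room temperature; agonist response expressed relative to 6.5 mM cAMP.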
hERG WT inh: blocks the wildtype human KCNH2 potassium channel; AID 720551; 340,000 compounds, 0.37% hits; activity change, % at 1.84 µM; U2OS, BacMam KCNH2, thallium flux FluxOr; stronger effect = lower value;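 active means maximum activity change below -70%; inconclusive means maximum activity change between -70% and -50%; inactive means maximum activity change above -50%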
Target sequence (Q12809 whole entry, looked up): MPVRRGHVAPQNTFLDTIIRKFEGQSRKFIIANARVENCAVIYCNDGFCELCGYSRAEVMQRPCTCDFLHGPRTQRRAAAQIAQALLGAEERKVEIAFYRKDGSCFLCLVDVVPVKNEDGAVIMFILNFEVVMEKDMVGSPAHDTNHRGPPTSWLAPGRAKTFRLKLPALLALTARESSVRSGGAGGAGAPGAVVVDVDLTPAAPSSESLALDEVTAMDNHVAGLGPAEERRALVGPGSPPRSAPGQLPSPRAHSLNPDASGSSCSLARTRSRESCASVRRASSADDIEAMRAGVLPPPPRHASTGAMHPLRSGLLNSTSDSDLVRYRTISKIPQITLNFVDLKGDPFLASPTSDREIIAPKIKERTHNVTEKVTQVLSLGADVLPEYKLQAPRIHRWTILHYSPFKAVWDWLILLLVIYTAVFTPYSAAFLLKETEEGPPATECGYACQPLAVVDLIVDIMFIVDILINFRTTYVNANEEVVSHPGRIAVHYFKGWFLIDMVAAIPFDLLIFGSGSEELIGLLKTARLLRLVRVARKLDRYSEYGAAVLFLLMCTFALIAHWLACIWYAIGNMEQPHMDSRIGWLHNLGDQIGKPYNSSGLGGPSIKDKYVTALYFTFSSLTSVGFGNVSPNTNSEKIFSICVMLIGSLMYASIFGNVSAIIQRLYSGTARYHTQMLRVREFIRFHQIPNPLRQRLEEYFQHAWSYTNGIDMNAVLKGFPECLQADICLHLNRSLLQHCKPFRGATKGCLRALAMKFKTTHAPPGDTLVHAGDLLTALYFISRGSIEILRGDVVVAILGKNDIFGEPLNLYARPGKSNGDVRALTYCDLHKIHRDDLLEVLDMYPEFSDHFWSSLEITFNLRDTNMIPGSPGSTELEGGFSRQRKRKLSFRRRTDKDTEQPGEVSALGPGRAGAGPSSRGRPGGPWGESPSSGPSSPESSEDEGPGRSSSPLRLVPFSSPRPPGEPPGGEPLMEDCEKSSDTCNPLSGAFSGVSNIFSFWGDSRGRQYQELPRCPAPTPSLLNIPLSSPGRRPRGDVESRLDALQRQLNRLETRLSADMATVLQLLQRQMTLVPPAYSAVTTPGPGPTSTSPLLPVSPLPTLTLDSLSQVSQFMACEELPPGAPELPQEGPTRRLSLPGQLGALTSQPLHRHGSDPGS
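U2OS cells transduced with wild-type KCNH2 virus are loaded with FluxOr dye for 45 min, and thallium flux is measured in kinetic reads before and after stimulation buffer. Rate constants are normalized to DMSO controls.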
EPAC2 antag: blocks human EPAC2 exchange factor; Q8WZA2; EPAC2 GEF exchange of Rap1B-BODIPY-GDP, fluorescence; Potency, µM (doses to about 114 µM), hits mostly inhibitors; 360,000 compounds, 0.18% hits; further: nearly all actives have a fitted effect of over 45% in size
EPAC2 ag: agonists of human EPAC2 (RAPGEF4); Potency, µM (doses to about 154 µM), most hits filed as activators; AID 720711; EPAC2 activation, biochemical qHTS; response scale: 100% = 6.5 mM cAMP response; Q8WZA2; 360,000 compounds, 0.079% hits; further: nearly all actives have a fitted effect of over 50% in size
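Readout is BODIPY fluorescence (480 nm excitation, 540 nm emission), which falls as labeled GDP is exchanged off Rap1B. EPAC2 at 100 nM acted on 250 nM RAP1B-BODIPY-GDP with 50 uM GDP present.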
Each line names hits and unclear results; the compound was inactive in the other large screens. Unless noted, the call rests on the fitted dose curve; in most records, active means well fitted curve in the direction sought with a large enough effect; inconclusive means small, poorly fitted or top-dose-only effect, or another doubt; inactive means no such curve, though single readings can be large; an effect the other way counts as inactive or inconclusive.

COc1ccc(-c2csc(C(NC(C)=O)c3cccc(F)c3)n2)cc1 (stereo not given)	none (no result: KCNH2 3.1 block, hERG WT inh)
OC(COc1ccc(F)cc1)CN1CCN(CC(O)COc2ccc(F)cc2)CC1 (stereo not given)	KCNH2 3.1 block -74.3
COC(=O)C1=CN(c2ccc(F)cc2)C(N)=C(C#N)C1c1ccc(-c2ccccc2)cc1 (stereo not given)	none (no result: KCNH2 3.1 block, hERG WT inh)
Cc1ccc(NC(=O)c2ncn(CCCN3CCN(Cc4cccc5ccccc45)CC3)n2)cc1C	KCNH2 3.1 block -72
Cc1nnc(Sc2cc(NCCO)c([N+](=O)[O-])c3nonc23)s1	none
Cc1ccc(S(=O)(=O)N2CCN(C(=O)C(C)Cn3cncn3)CC2)cc1 (stereo not given)	EPAC1 antagonist inconclusive
Cc1cc2c(C)nc(N/N=C/c3ccc(F)cc3)nc2o1	EPAC1 antagonist 40µM
Cc1nn(-c2ccccc2)c(N2CCCC2)c1/C=C1\N=C(c2ccc(OC(C)C)cc2)OC1=O	KCNH2 3.1 block -75.1, EPAC1 agonist inconclusive
CCC(CC)NC(=O)Nc1ccccc1C	none
COc1ccc(Cn2nnnc2C(c2cccs2)N2CCN(c3ccc([N+](=O)[O-])cc3)CC2)cc1 (stereo not given)	KCNH2 3.1 block -99, hERG WT inh inconclusive
Cc1ccc(OCC(O)CN2CCN(CC(O)COc3ccc(C)cc3)CC2)cc1 (stereo not given)	KCNH2 3.1 block inconclusive
O=C1Nc2ccccc2-n2nnnc2C1N1CCN(C(=O)C2CCCO2)CC1 (stereo not given)	none (no result: KCNH2 3.1 block, hERG WT inh)
CCOc1ccc(/C=N/n2c(SC)nnc(C(C)(C)C)c2=O)cc1	hERG WT inh -80
COCCNC(=O)CCc1nc2cccnc2n1Cc1ccc(OC)cc1	none
O=C1OC(O)c2cccc3cccc1c23 (stereo not given)	KCNH2 3.1 block -71
COc1ccc(NC(=O)c2sc(=O)n(Cc3ccccc3C#N)c2C)cc1OC	none (no result: KCNH2 3.1 block, hERG WT inh)
Cn1cc(Br)c(C(=O)Nc2c(F)c(F)c(F)c(F)c2F)n1	none
CC(=O)c1cccc(N(C(=O)CNC(=O)c2ccco2)C(C(=O)NC2CCCC2)c2ccncc2)c1 (stereo not given)	none
CCN(C[C@H]1N[C@@](CC)(C(=O)OC)[C@H]2C(=O)N(Cc3ccccc3)C(=O)[C@@H]12)S(=O)(=O)c1ccc(OC(F)(F)F)cc1	hERG WT inh -277
CC(C(=O)O)N(c1ccccc1Cl)S(C)(=O)=O (stereo not given)	none
O=C(COc1ccccc1Cl)Nc1cccc(S(=O)(=O)NC2=NCCCCC2)c1	EPAC1 agonist 126µM
CCOC(=O)C(C)Sc1ncnc2c1nnn2-c1ccc(F)cc1 (stereo not given)	EPAC2 antag 20µM
CCOCCN1CCN(C(=O)CN2CCCC2=O)CC1	none
CN(C)c1ccc(-c2nnn(Cc3ccccc3Br)n2)cc1	KCNH2 3.1 block -93.2
O=c1oc2cc(O)ccc2cc1S(=O)(=O)c1ccccc1	EPAC1 antagonist inconclusive
Oc1ccc(-c2nccs2)cc1	KCNH2 3.1 block -120
COc1ccc(/C=N/NC(=O)c2cccnc2)cc1CN1CCN(c2ccc(F)cc2)CC1	KCNH2 3.1 block -80
Clc1ccccc1Cn1nnc(-c2ccccc2)n1	none
CCCN1CCc2c(sc(NC(=O)c3ccc(S(=O)(=O)N(C)c4ccccc4)cc3)c2C(=O)NC)C1	none
CSc1ccc(CN2CCC(n3nccc3NC(=O)c3ccccc3C)CC2)cc1	KCNH2 3.1 block -122.7, hERG WT inh -126.1
CC(C(=O)N(C)Cc1ccccc1)N1CCN(C/C=C/c2ccccc2)CC1 (stereo not given)	KCNH2 3.1 block -96
Cc1ccccc1C1c2[nH]c3ccccc3c2CCN1Cc1cccn1-c1ncccn1 (stereo not given)	EPAC2 antag inconclusive
Fc1ccccc1OCC1CCCN(Cc2nc(CC3CC3)no2)C1 (stereo not given)	none
CCOC(=O)N1CCN(Cc2nc(N)nc(Nc3ccc(OC)cc3)n2)CC1	none
CCOC(=O)N1CCN(Cc2nc(N)nc(Nc3ccc(Oc4ccccc4)cc3)n2)CC1	KCNH2 3.1 block -89
CCn1cc(S(=O)(=O)CC(=O)Nc2ccc3c(c2)OCO3)c2ccccc21	none
O=C(CC12CC3CC(CC(C3)C1)C2)NC(=S)Nc1ccc(CN2CCOCC2)cc1	KCNH2 3.1 block -77
C=CCOc1ccc(C2NC(=O)c3ccccc3O2)cc1OC (stereo not given)	hERG WT inh -75
CC(=O)/C=N/Nc1ccccc1	none
OC(COc1ccc(-c2ccccc2)cc1)CN1CCCCC1 (stereo not given)	KCNH2 3.1 block -73.2
Cc1cccc(OCC(=O)Nc2ccc3c(c2)nc(CCN2CCCCC2)n3C)c1	KCNH2 3.1 block -77.1
CC(C)c1nc2cc(C(=O)N3CCN(c4cnccn4)CC3)ccc2o1	none
O=C1CSC(=S)N1/N=C/c1ccc(O)c(O)c1O	EPAC1 antagonist 25µM
Cn1cc(CN2CCC(CO)(CCCc3ccccc3)CC2)c(-c2ccccc2)n1	KCNH2 3.1 block inconclusive
Cc1ccc(OCC(=O)N2CCN(C(=O)Cc3ccccc3)CC2)cc1	none
OC(COc1ccccc1Cl)CN1CCN(CC(O)COc2ccccc2Cl)CC1 (stereo not given)	KCNH2 3.1 block -82.3, hERG WT inh inconclusive
CN1CCN(c2ccc(C(=O)c3ccc(Br)cc3)cc2[N+](=O)[O-])CC1	KCNH2 3.1 block -81
O=C(CSc1nnc(-c2ccc(O)cc2)n1Cc1ccccc1)NNC(=O)c1ccc(Br)cc1	none
Cc1ccc(F)c(NC(=O)/C(C#N)=C(\O)c2ccc(C(C)(C)C)cc2)c1	EPAC1 antagonist 56µM (no result: hERG WT inh)
NC(=O)c1cc2c3ccccc3ccn2c1-c1ccccc1	none
Cc1ccc(NC(=S)NCc2ccc(F)cc2)c(C)c1	none
CCc1ccc(O)c(N=Cc2ccccc2O)c1	none
